According to the supplement of paper PMC7411054:
Counter-ions that a name gives are not always drawn.

How the values were obtained:
Assay in all cases: phenotypically active (imaging signature differs from DMSO and reproducible) at any of 0.3-9 uM (binary (1 = active, 0 = inactive)); higher = active
Conditions in all cases: treatment time: 24 h
A549-ACTB-RAB5A = tested on: A549-ACTB-RAB5A
In short: (§1)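 Fifteen gene-edited A549, HepG2 and WPMY1 reporter lines (BFP segmentation plus GFP and RFP/FusionRed markers) were treated at 0.3, 1, 3 or 9 µM for 24 h, four wells each, then imaged live. Live-cell features per well were normalised to DMSO control wells. Deviation required ≥3 of 4 wells beyond the 95th percentile of DMSO Euclidean distances, and reproducibility required median replicate Pearson correlation above the 95th percentile of non-replicates. Phenotypic activity needed both criteria.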

A549-CANX-COX4 = tested on: A549-CANX-COX4
In short: as §1

A549-GM130-SQSTM1 = tested on: A549-GM130-SQSTM1
In short: as §1

A549-TP53BP1-CLTA = tested on: A549-TP53BP1-CLTA
In short: as §1

A549-TUBA1B-RELA = tested on: A549-TUBA1B-RELA
In short: as §1

HepG2-ACTB-RAB5A = tested on: HepG2-ACTB-RAB5A
In short: as §1

HepG2-CANX-COX4 = tested on: HepG2-CANX-COX4
In short: as §1

HepG2-GM130-SQSTM1 = tested on: HepG2-GM130-SQSTM1
In short: as §1

HepG2-TP53BP1-CLTA = tested on: HepG2-TP53BP1-CLTA
In short: as §1

HepG2-TUBA1B-RELA = tested on: HepG2-TUBA1B-RELA
In short: as §1

WPMY1-ACTB-RAB5A = tested on: WPMY1-ACTB-RAB5A
In short: as §1

WPMY1-CANX-COX4 = tested on: WPMY1-CANX-COX4
In short: as §1

WPMY1-GM130-SQSTM1 = tested on: WPMY1-GM130-SQSTM1
In short: as §1

WPMY1-TP53BP1-CLTA = tested on: WPMY1-TP53BP1-CLTA
In short: as §1

WPMY1-TUBA1B-RELA = tested on: WPMY1-TUBA1B-RELA
In short: as §1

Measured: phenotypically active

COc1ccc([C@H]2CNC(=O)C2)cc1OC1CCCC1 [(S)-(+)-Rolipram]
inactive: A549-ACTB-RAB5A 0 | A549-CANX-COX4 0 | A549-GM130-SQSTM1 0 | A549-TP53BP1-CLTA 0 | A549-TUBA1B-RELA 0 | HepG2-ACTB-RAB5A 0 | HepG2-CANX-COX4 0 | HepG2-GM130-SQSTM1 0 | HepG2-TP53BP1-CLTA 0 | HepG2-TUBA1B-RELA 0 | WPMY1-ACTB-RAB5A 0 | WPMY1-CANX-COX4 0 | WPMY1-GM130-SQSTM1 0 | WPMY1-TP53BP1-CLTA 0 | WPMY1-TUBA1B-RELA 0

COCc1nc2c([nH]1)c(=O)n(C)c(=O)n2CC(C)C
inactive: A549-ACTB-RAB5A 0 | A549-CANX-COX4 0 | A549-GM130-SQSTM1 0 | A549-TP53BP1-CLTA 0 | A549-TUBA1B-RELA 0 | HepG2-ACTB-RAB5A 0 | HepG2-CANX-COX4 0 | HepG2-GM130-SQSTM1 0 | HepG2-TP53BP1-CLTA 0 | HepG2-TUBA1B-RELA 0 | WPMY1-ACTB-RAB5A 0 | WPMY1-CANX-COX4 0 | WPMY1-GM130-SQSTM1 0 | WPMY1-TP53BP1-CLTA 0 | WPMY1-TUBA1B-RELA 0

CC(C)c1ccc(CC(=O)N2CCC[C@@H](c3cccc(OC(C)(C)C(=O)O)c3)C2)cc1
inactive: A549-ACTB-RAB5A 0 | A549-CANX-COX4 0 | A549-GM130-SQSTM1 0 | A549-TP53BP1-CLTA 0 | A549-TUBA1B-RELA 0 | HepG2-ACTB-RAB5A 0 | HepG2-CANX-COX4 0 | HepG2-GM130-SQSTM1 0 | HepG2-TP53BP1-CLTA 0 | HepG2-TUBA1B-RELA 0 | WPMY1-ACTB-RAB5A 0 | WPMY1-CANX-COX4 0 | WPMY1-GM130-SQSTM1 0 | WPMY1-TP53BP1-CLTA 0 | WPMY1-TUBA1B-RELA 0

CCc1nn(CCCN2CCN(c3cccc(Cl)c3)CC2)c(=O)n1CCOc1ccccc1 [nefazodone]
inactive: A549-ACTB-RAB5A 0 | A549-CANX-COX4 0 | A549-GM130-SQSTM1 0 | A549-TP53BP1-CLTA 0 | A549-TUBA1B-RELA 0 | HepG2-ACTB-RAB5A 0 | HepG2-CANX-COX4 0 | HepG2-GM130-SQSTM1 0 | HepG2-TP53BP1-CLTA 0 | HepG2-TUBA1B-RELA 0 | WPMY1-ACTB-RAB5A 0 | WPMY1-CANX-COX4 0 | WPMY1-GM130-SQSTM1 0 | WPMY1-TP53BP1-CLTA 0 | WPMY1-TUBA1B-RELA 0

O=C1CN2Cc3c(ccc(Cl)c3Cl)N=C2N1 [Anagrelide hydrochloride]
inactive: A549-ACTB-RAB5A 0 | A549-CANX-COX4 0 | A549-GM130-SQSTM1 0 | A549-TP53BP1-CLTA 0 | A549-TUBA1B-RELA 0 | HepG2-ACTB-RAB5A 0 | HepG2-CANX-COX4 0 | HepG2-GM130-SQSTM1 0 | HepG2-TP53BP1-CLTA 0 | HepG2-TUBA1B-RELA 0 | WPMY1-ACTB-RAB5A 0 | WPMY1-CANX-COX4 0 | WPMY1-GM130-SQSTM1 0 | WPMY1-TP53BP1-CLTA 0 | WPMY1-TUBA1B-RELA 0

CCCCCCOc1cc2c(cc1N(C)c1ncc(C(=O)O)cn1)C(C)(C)CCC2(C)C
inactive: A549-ACTB-RAB5A 0 | A549-CANX-COX4 0 | A549-GM130-SQSTM1 0 | A549-TP53BP1-CLTA 0 | A549-TUBA1B-RELA 0 | HepG2-ACTB-RAB5A 0 | HepG2-CANX-COX4 0 | HepG2-GM130-SQSTM1 0 | HepG2-TP53BP1-CLTA 0 | HepG2-TUBA1B-RELA 0 | WPMY1-ACTB-RAB5A 0 | WPMY1-CANX-COX4 0 | WPMY1-GM130-SQSTM1 0 | WPMY1-TP53BP1-CLTA 0 | WPMY1-TUBA1B-RELA 0

c1ccc(CC2=NCCN2)cc1 [tolazoline]
inactive: A549-ACTB-RAB5A 0 | A549-CANX-COX4 0 | A549-GM130-SQSTM1 0 | A549-TP53BP1-CLTA 0 | A549-TUBA1B-RELA 0 | HepG2-ACTB-RAB5A 0 | HepG2-CANX-COX4 0 | HepG2-GM130-SQSTM1 0 | HepG2-TP53BP1-CLTA 0 | HepG2-TUBA1B-RELA 0 | WPMY1-ACTB-RAB5A 0 | WPMY1-CANX-COX4 0 | WPMY1-GM130-SQSTM1 0 | WPMY1-TP53BP1-CLTA 0 | WPMY1-TUBA1B-RELA 0

CCOC(=O)[C@H](CCc1ccccc1)N[C@@H](C)C(=O)N1CCC[C@H]1C(=O)O [enalapril]
inactive: A549-ACTB-RAB5A 0 | A549-CANX-COX4 0 | A549-GM130-SQSTM1 0 | A549-TP53BP1-CLTA 0 | A549-TUBA1B-RELA 0 | HepG2-ACTB-RAB5A 0 | HepG2-CANX-COX4 0 | HepG2-GM130-SQSTM1 0 | HepG2-TP53BP1-CLTA 0 | HepG2-TUBA1B-RELA 0 | WPMY1-ACTB-RAB5A 0 | WPMY1-CANX-COX4 0 | WPMY1-GM130-SQSTM1 0 | WPMY1-TP53BP1-CLTA 0 | WPMY1-TUBA1B-RELA 0

O=C1CCC[C@@H]2[C@H]3CCC[N+]4([O-])CCC[C@@H](CN12)[C@@H]34 (stereo not given in full) [Oxymatrine]
inactive: A549-ACTB-RAB5A 0 | A549-CANX-COX4 0 | A549-GM130-SQSTM1 0 | A549-TP53BP1-CLTA 0 | A549-TUBA1B-RELA 0 | HepG2-ACTB-RAB5A 0 | HepG2-CANX-COX4 0 | HepG2-GM130-SQSTM1 0 | HepG2-TP53BP1-CLTA 0 | HepG2-TUBA1B-RELA 0 | WPMY1-ACTB-RAB5A 0 | WPMY1-CANX-COX4 0 | WPMY1-GM130-SQSTM1 0 | WPMY1-TP53BP1-CLTA 0 | WPMY1-TUBA1B-RELA 0

Nc1ccc(O)c(C(=O)O)c1 [mesalazine]
inactive: A549-ACTB-RAB5A 0 | A549-CANX-COX4 0 | A549-GM130-SQSTM1 0 | A549-TP53BP1-CLTA 0 | A549-TUBA1B-RELA 0 | HepG2-ACTB-RAB5A 0 | HepG2-CANX-COX4 0 | HepG2-GM130-SQSTM1 0 | HepG2-TP53BP1-CLTA 0 | HepG2-TUBA1B-RELA 0 | WPMY1-ACTB-RAB5A 0 | WPMY1-CANX-COX4 0 | WPMY1-GM130-SQSTM1 0 | WPMY1-TP53BP1-CLTA 0 | WPMY1-TUBA1B-RELA 0

C=C1C[C@]23C[C@@]1(O)CC[C@H]2[C@@]12C=C[C@H](O)[C@](C)(C(=O)O1)[C@H]2[C@@H]3C(=O)O [Gibberellic acid]
inactive: A549-ACTB-RAB5A 0 | A549-CANX-COX4 0 | A549-GM130-SQSTM1 0 | A549-TP53BP1-CLTA 0 | A549-TUBA1B-RELA 0 | HepG2-ACTB-RAB5A 0 | HepG2-CANX-COX4 0 | HepG2-GM130-SQSTM1 0 | HepG2-TP53BP1-CLTA 0 | HepG2-TUBA1B-RELA 0 | WPMY1-ACTB-RAB5A 0 | WPMY1-CANX-COX4 0 | WPMY1-GM130-SQSTM1 0 | WPMY1-TP53BP1-CLTA 0 | WPMY1-TUBA1B-RELA 0

CNC(=O)COC(=O)N1CCC(CCc2ccc(Cl)cc2)CC1
inactive: A549-ACTB-RAB5A 0 | A549-CANX-COX4 0 | A549-GM130-SQSTM1 0 | A549-TP53BP1-CLTA 0 | A549-TUBA1B-RELA 0 | HepG2-ACTB-RAB5A 0 | HepG2-CANX-COX4 0 | HepG2-GM130-SQSTM1 0 | HepG2-TP53BP1-CLTA 0 | HepG2-TUBA1B-RELA 0 | WPMY1-ACTB-RAB5A 0 | WPMY1-CANX-COX4 0 | WPMY1-GM130-SQSTM1 0 | WPMY1-TP53BP1-CLTA 0 | WPMY1-TUBA1B-RELA 0

CCCCCOC(=O)Nc1nc(=O)n([C@@H]2O[C@H](C)[C@@H](O)[C@H]2O)cc1F [capecitabine]
inactive: A549-ACTB-RAB5A 0 | A549-CANX-COX4 0 | A549-GM130-SQSTM1 0 | A549-TP53BP1-CLTA 0 | A549-TUBA1B-RELA 0 | HepG2-ACTB-RAB5A 0 | HepG2-CANX-COX4 0 | HepG2-GM130-SQSTM1 0 | HepG2-TP53BP1-CLTA 0 | HepG2-TUBA1B-RELA 0 | WPMY1-ACTB-RAB5A 0 | WPMY1-CANX-COX4 0 | WPMY1-GM130-SQSTM1 0 | WPMY1-TP53BP1-CLTA 0 | WPMY1-TUBA1B-RELA 0

CC(C)(C(=O)O)c1ccc(C(O)CCCN2CCC(C(O)(c3ccccc3)c3ccccc3)CC2)cc1 (stereo not given) [fexofenadine]
inactive: A549-ACTB-RAB5A 0 | A549-CANX-COX4 0 | A549-GM130-SQSTM1 0 | A549-TP53BP1-CLTA 0 | A549-TUBA1B-RELA 0 | HepG2-ACTB-RAB5A 0 | HepG2-CANX-COX4 0 | HepG2-GM130-SQSTM1 0 | HepG2-TP53BP1-CLTA 0 | HepG2-TUBA1B-RELA 0 | WPMY1-ACTB-RAB5A 0 | WPMY1-CANX-COX4 0 | WPMY1-GM130-SQSTM1 0 | WPMY1-TP53BP1-CLTA 0 | WPMY1-TUBA1B-RELA 0
